The source of these data is PubChem BioAssay.

“And” between values parts separate entries of the source, which are not always exact repeats. Equal entries are not always repeated. The source made the active and inactive calls.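 How the source made its calls, unless noted: active means compound raises insulin release from rat beta cells at 5 mM glucose, no numeric limit stated; inactive means the rest.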

Assay [1] can be described thus: Wnt pathway potentiators raising nuclear beta-catenin – imaging, WNT3A-conditioned medium, mouse C2C12, NPC library, primary screen (AID 1117326; in the data active means nuclear beta-catenin stimulation mostly above about 4.2%, no sharp cut-off; inactive means mostly below about 10%). As to conditions: stronger effect = higher value.
The nature of assay [2]: stimulators of insulin release from INS-1E, primary screen, cell-based, 5 mM glucose, NPC library (AID 1117329). As to conditions: rat INS-1E insulin secretion, at 10 µM, stronger effect = higher value.
Assay [3] is described as follows: growth inhibition of GSK3B-pretreated HCT116 cells – cell-based, CellTiter-Glo, 0.2 to 20 µM (AID 1117336;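 active means compounds lowering colon cancer cell viability after pretreatment blocking the GSK3B kinase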). Particulars: HCT116 viability after GSK3B inhibitor, at 20 µM, stronger effect = higher value.
Assay [4] in a line: inhibition of endothelial tube formation, primary screen, imaging, VEGF stimulated, CD31 staining, tube area, NPC library (AID 1117340;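 active means compound that reduces growth-factor-driven endothelial tube area in a mixed cell culture, no cutoff stated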). As to conditions: VEGF-stimulated ADSC/ECFC co-culture, at 10 µM, stronger effect = higher value.
The nature of assay [5]: GLP1 release stimulators, primary, NCI-H716, NPC library (AID 1117341;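 active means compound raises GLP1 secretion from the human gut endocrine cells, with no numeric limit stated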). Particulars: NCI-H716 cells, at 10 µM, stronger effect = higher value.
The nature of assay [6]: HCT116 colon cancer cell growth inhibition, primary screen, CellTiter-Glo luminescence, NPC library (AID 1117342;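 active means compounds that lower survival of HCT116 colon cancer cells in the luminescence readout, no numeric limit stated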). As to conditions: at 20 µM (top of the series). In general terms: In ATP-based viability assays light output follows the ATP content of the culture.
Assay [7] can be described thus: reduced SW480 viability measured with CellTiter-Glo, NPC library, primary (AID 1117343;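 active means compounds that lower viability of the colon cancer cells in the luminescence readout, with no numeric limit stated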). As to conditions: CellTiter-Glo luminescence; at 20 µM (top of the series) unless noted.
Assay [8] in a line: NPC library primary testing for decreased DLD-1 cell viability via CellTiter-Glo (AID 1117346;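 active means compounds that lower survival of DLD-1 colon cancer cells in the luminescence readout, no cutoff given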). Particulars: DLD-1 viability, CellTiter-Glo luminescence; at 20 µM (top of the series).
Assay [9] deals with Mitogen-activated protein kinase 7 (Homo sapiens) (UniProt Q13164). Nature of the assay: Gal4-ERK5 driven luciferase induction – cell-based, HTS, primary screen (AID 1508626;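 active means luciferase signal above three times the same-plate solvent-only control wells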;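 further: luciferase driven by Gal4-ERK5 fusion binding five Gal4 sites before minimal TATA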). Particulars: HeLa Gal4-ERK5 transactivation, 18 h, at 5 µM, stronger effect = higher value.
Assay [10] is described as follows: viability loss with induced miR-34 in A549 – imaging, A549 dox-inducible miR-34, nuclei and caspase counts, primary screen (AID 1347080;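 active means compounds whose cell count with miR-34 switched on is under 0.7 times the count with it off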). Particulars: A549 miR-34 inducible, Hoechst nuclei count, 48 h.
Assay [11] is described as follows: MELAS cybrid and Rieske KO viability enhancers – cell-based, MELAS cybrids, Rieske KO mouse fibroblasts, CellTiter-Glo, primary screen (AID 1508586;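 active means mean z-score across replicates of 1.96 or higher in either the MELAS or the Rieske mutant cell line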;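 further: z relative to plate mean and SD of compound and empty wells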). As to conditions: low glucose.
Assay [12] concerns the target NAD(+) hydrolase SARM1 (Homo sapiens) (UniProt Q6SZW1). Nature of the assay: blocking NAD cleavage by SARM1 SAM-TIR – cell lysate, NAD-Glo luminescence (AID 1508614;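 active means compound whose remaining NAD level is above about 45 nM, limit read from the data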). Particulars: SAM-TIR HEK293T lysate NADase, at 1 µM, stronger effect = higher value.
Where [13] appears, read: stronger effect = lower value, cell number ratio, induced over uninduced.
The mark [14] stands for this setting: measured here: relative caspase fold change +Dox/-Dox.
Where [15] appears, read: measured here: total cells with miR-34 induction, stronger effect = lower value.
Setting [16] is: measured here: total cells without miR-34 induction.
The mark [17] stands for this setting: MELAS cybrid survival, CellTiter-Glo 48 h, stronger effect = higher value.
Setting [18] is: Rieske KO mouse fibroblast survival, CellTiter-Glo 72 h.

NAD(+) hydrolase SARM1 (Homo sapiens), sequence (Q6SZW1 whole entry, looked up): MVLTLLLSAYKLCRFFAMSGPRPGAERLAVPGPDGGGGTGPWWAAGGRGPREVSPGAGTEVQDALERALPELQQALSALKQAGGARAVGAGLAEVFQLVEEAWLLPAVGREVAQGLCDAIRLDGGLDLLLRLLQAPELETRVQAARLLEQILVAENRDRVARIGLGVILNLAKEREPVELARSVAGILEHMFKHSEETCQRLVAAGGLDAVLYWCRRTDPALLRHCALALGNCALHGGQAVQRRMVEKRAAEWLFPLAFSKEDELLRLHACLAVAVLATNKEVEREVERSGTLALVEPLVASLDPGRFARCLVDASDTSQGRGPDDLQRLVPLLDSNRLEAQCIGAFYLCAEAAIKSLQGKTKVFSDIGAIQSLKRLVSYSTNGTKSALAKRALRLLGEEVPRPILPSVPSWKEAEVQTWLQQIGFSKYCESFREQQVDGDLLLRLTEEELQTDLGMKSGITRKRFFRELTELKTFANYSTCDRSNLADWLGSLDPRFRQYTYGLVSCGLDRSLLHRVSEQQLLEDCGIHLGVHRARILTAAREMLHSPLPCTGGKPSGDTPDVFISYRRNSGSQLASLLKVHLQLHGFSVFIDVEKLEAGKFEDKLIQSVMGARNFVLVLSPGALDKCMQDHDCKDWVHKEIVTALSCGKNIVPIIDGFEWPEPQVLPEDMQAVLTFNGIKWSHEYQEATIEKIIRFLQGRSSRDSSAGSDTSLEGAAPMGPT
Mitogen-activated protein kinase 7 (Homo sapiens), sequence (Q13164 whole entry, looked up, the tested form may be a part): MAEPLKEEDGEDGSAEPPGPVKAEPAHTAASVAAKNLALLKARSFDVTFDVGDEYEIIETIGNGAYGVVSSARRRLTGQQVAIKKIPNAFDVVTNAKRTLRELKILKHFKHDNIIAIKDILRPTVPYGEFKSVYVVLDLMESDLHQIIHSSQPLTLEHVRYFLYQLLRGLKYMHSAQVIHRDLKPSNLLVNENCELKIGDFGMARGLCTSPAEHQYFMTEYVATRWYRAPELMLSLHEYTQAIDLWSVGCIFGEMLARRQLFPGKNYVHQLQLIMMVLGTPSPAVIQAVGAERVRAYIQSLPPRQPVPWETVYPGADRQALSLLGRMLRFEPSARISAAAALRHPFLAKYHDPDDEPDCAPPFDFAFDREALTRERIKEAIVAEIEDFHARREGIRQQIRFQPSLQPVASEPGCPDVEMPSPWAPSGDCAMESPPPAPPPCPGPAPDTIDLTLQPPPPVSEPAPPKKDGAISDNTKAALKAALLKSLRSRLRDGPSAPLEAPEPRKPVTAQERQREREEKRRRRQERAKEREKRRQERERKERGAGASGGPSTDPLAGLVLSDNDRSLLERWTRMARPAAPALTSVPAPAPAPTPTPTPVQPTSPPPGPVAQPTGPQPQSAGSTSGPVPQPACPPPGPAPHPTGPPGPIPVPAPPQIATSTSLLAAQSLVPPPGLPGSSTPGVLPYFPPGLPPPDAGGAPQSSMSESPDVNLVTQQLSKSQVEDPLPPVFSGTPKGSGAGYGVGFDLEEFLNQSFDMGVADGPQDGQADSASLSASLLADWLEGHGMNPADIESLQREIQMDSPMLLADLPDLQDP

`CC(C)=CCC[C@@](C)(O)[C@H]1CC=C(C)CC1`: the nuclear beta-catenin stimulation is 1.8% (inactive) in assay [1] (at 10 µM) and 4% in [1] (stimulation, at 2 µM). The insulin secretion stimulation in assay [2] is 3.6% (inactive). In addition, the viability decrease in assay [3] is -34.3% (inactive). In addition, the tube area decrease in assay [4] is 5% (inactive). Further, in assay [5], the GLP1 secretion stimulation is 2.7% (inactive). Also, in [6], the inhibition of viability is -4.77% (inactive). For the same compound, the viability decrease (inhibition) in assay [7] is -13% (inactive); in assay [8] it was -9.9% (inactive). For the same compound, in [9], the luciferase signal was 32 AU (inactive).
With `Cc1c(-c2ccc(O)cc2)n(Cc2ccc(OCCN3CCCCCC3)cc2)c2ccc(O)cc12`, the nuclear beta-catenin stimulation is -3.3% (active) in assay [1] (at 10 µM) and 44.5% in assay [1] (stimulation, at 2 µM). Besides, in assay [2], the insulin secretion stimulation was 4.3% (inactive). Moreover, the viability decrease in [3] is 99.8% (active). Also, the inhibition of viability in [6] was 99.7% (active). The viability decrease (inhibition) is 102% (active) in [7] and 101% (active) in assay [8]. Further, the fold change in assay [10] (setting [13]) is 0.919 (inactive); in assay [10] (setting [14]) it was 0.888. In addition, the cell count came out at 6380 in [10] (setting [15]) and 6940 in assay [10] (setting [16]). Besides, the z-score in assay [11] (setting [17]) was -0.437 (inactive); in assay [11] (setting [18]), 0.502.
Turning to `CCC1Nc2cc(Cl)c(S(N)(=O)=O)cc2S(=O)(=O)N1` (stereo not drawn), the nuclear beta-catenin stimulation in [1] (at 10 µM) is -0.1% (inactive); in assay [1] (stimulation, at 2 µM), -1.8%. For the same compound, the insulin secretion stimulation in assay [2] was 0.25% (inactive). Besides, in [5], the GLP1 secretion stimulation was 2% (inactive).
The corresponding values for `CC(CC=O)CCCC(C)(C)O` (stereo not drawn) are 0.5% (inactive), -1.3%, 0.85% (inactive) and 3.1% (inactive).
On to `CC(=C(CCOC(=O)C(C)C)SSC(CCOC(=O)C(C)C)=C(C)N(C=O)Cc1cnc(C)nc1N)N(C=O)Cc1cnc(C)nc1N`, for which the nuclear beta-catenin stimulation in [1] (at 10 µM) was -0.6% (inactive); in assay [1] (stimulation, at 2 µM) it was 4.5%. Moreover, the insulin secretion stimulation in [2] was 31.5% (active). Also, the viability decrease in [3] was 20.6% (inactive). Further, the inhibition of viability in assay [6] was 30.9% (inactive). Also, the viability decrease (inhibition) in [7] was -6.3% (inactive); in assay [8], -3.9% (inactive).
On to `CO/N=C(\C(=O)N[C@@H]1C(=O)N2C(C(=O)O)=C(CSc3nc(=O)c(O)nn3C)CS[C@H]12)c1csc(N)n1`, for which the nuclear beta-catenin stimulation is -1.8% (inactive) in [1] (at 10 µM) and -0.3% in assay [1] (stimulation, at 2 µM). Also, the insulin secretion stimulation in assay [2] is 0% (inactive). Moreover, in assay [3], the viability decrease is -26.6% (inactive). Besides, in assay [4], the tube area decrease is -1.5% (inactive). In addition, in assay [5], the GLP1 secretion stimulation was -1.7% (inactive). For the same compound, the inhibition of viability in [6] is -9.17% (inactive). Besides, the viability decrease (inhibition) in assay [7] was 8.2% (inactive); in assay [8] it was -15.1% (inactive). Further, the remaining NAD in [12] was 10 nM (inactive).
`O=C(O)C1(C(=O)O)CCC1.[NH2-].[NH2-].[Pt+2]`: the nuclear beta-catenin stimulation was 0% (inactive) in assay [1] (at 10 µM) and -2.2% in assay [1] (stimulation, at 2 µM). Also, the insulin secretion stimulation in assay [2] is -0.3% (inactive). Moreover, the viability decrease in assay [3] is 67.5% (active). Also, the tube area decrease in assay [4] is 55.4% (active). Moreover, the GLP1 secretion stimulation in [5] was 3% (inactive). Further, the inhibition of viability in [6] is 31.7% (inactive). Also, the results for the viability decrease (inhibition) in [7] and in [8] were 2.3% (inactive) and 5.7% (inactive), respectively. In [12], the remaining NAD was 10 nM (inactive). In assay [9], the luciferase signal is 40 AU (inactive).
Take `O=C(O)c1cc(N=Nc2ccc(O)c(C(=O)O)c2)ccc1O`: the nuclear beta-catenin stimulation in assay [1] (at 10 µM) was 1.3% (inactive); in [1] (stimulation, at 2 µM) it was 8.5%. Moreover, in assay [2], the insulin secretion stimulation is 0.9% (inactive). Besides, the viability decrease in assay [3] is 15.9% (inactive). Also, the inhibition of viability in assay [6] was 20.6% (inactive). Besides, the viability decrease (inhibition) was -10.4% (inactive) in [7] and 18.3% (inactive) in assay [8]. Besides, the fold change in assay [10] (setting [13]) was 0.936 (inactive) and 1.24 (inactive); in [10] (setting [14]), 0.766 and 0.877. For the same compound, the cell count in assay [10] (setting [15]) was 9060 and 9000; in [10] (setting [16]), 9680 and 7270. Also, the z-score is -0.277 (inactive) in assay [11] (setting [17]) and -0.199 in [11] (setting [18]). The remaining NAD in assay [12] was 10 nM (inactive).
Regarding `COc1ccc2c(c1)c1c3n2CCN(C)C3=NCC1`, the nuclear beta-catenin stimulation in assay [1] (at 10 µM) was 1.3% (inactive); in [1] (stimulation, at 2 µM), 0.5%. For the same compound, the insulin secretion stimulation in assay [2] is 1.05% (inactive). Further, the GLP1 secretion stimulation in assay [5] was 6.4% (inactive).
For the compound `Cc1cc(-c2ccc(N=Nc3c(S(=O)(=O)O)cc4cc(S(=O)(=O)O)cc(N)c4c3O)c(C)c2)ccc1N=Nc1c(S(=O)(=O)O)cc2cc(S(=O)(=O)O)cc(N)c2c1O`, the nuclear beta-catenin stimulation in assay [1] (at 10 µM) is -3.5% (inactive); in assay [1] (stimulation, at 2 µM), -1.8%. Besides, the insulin secretion stimulation in [2] was 2.95% (inactive). Also, in assay [3], the viability decrease was 35.2% (inactive). In addition, the GLP1 secretion stimulation in assay [5] was -8.7% (inactive). The inhibition of viability in assay [6] is 22.2% (inactive). Besides, the viability decrease (inhibition) in assay [7] is 37.9% (inactive); in assay [8], 23.9% (inactive).
Take `CN1C[C@@H]2C[C@H]1CN2c1cc2c(cc1F)c(=O)c(C(=O)O)cn2C1CC1`: the nuclear beta-catenin stimulation in [1] (at 10 µM) was 0.8% (inactive); in assay [1] (stimulation, at 2 µM), -0.6%. For the same compound, the insulin secretion stimulation in assay [2] was 0.3% (inactive). The viability decrease in assay [3] is 10.6% (inactive). In addition, the tube area decrease in assay [4] is -6.5% (inactive). In addition, the GLP1 secretion stimulation in assay [5] was -0.3% (inactive). Moreover, the inhibition of viability in [6] is 3.9% (inactive). Further, the results for the viability decrease (inhibition) in assay [7] and in assay [8] were -13% (inactive) and -40.5% (inactive), respectively.
Take `CC(C)Cn1cnc2c1c(=O)n(C)c(=O)n2C`: the nuclear beta-catenin stimulation in [1] (at 10 µM) is 1.9% (inactive); in assay [1] (stimulation, at 2 µM), -1.3%. The insulin secretion stimulation in [2] was 1.65% (inactive). The viability decrease in assay [3] was 0% (inactive). In addition, the GLP1 secretion stimulation in assay [5] was 3.4% (inactive). Moreover, the inhibition of viability in assay [6] is 31.9% (inactive). Besides, the viability decrease (inhibition) in [7] is -1.5% (inactive); in assay [8], 11.3% (inactive).
Take `CC(=O)N(c1onc(C)c1C)S(=O)(=O)c1ccc(N)cc1`: the nuclear beta-catenin stimulation is 0.7% (inactive) in assay [1] (at 10 µM) and 0.2% in assay [1] (stimulation, at 2 µM). Further, the insulin secretion stimulation in assay [2] is -0.8% (inactive). The viability decrease in [3] was -73.1% (inactive). In [4], the tube area decrease was -1% (inactive). Moreover, the GLP1 secretion stimulation in assay [5] was -0.8% (inactive). Also, in [6], the inhibition of viability is -3.87% (inactive). Also, the figures for the viability decrease (inhibition) in [7] and in assay [8] were 30.4% (inactive) and 5.3% (inactive), respectively. Further, the luciferase signal in [9] was 40 AU (inactive).
As for `c1ccc2ccccc2c1`, the nuclear beta-catenin stimulation in [1] (at 10 µM) is 0.7% (inactive); in [1] (stimulation, at 2 µM) it was 7.8%. The insulin secretion stimulation in [2] was 6.8% (inactive). Besides, the viability decrease in [3] is 13.1% (inactive). Moreover, in assay [6], the inhibition of viability was 14.8% (inactive). Further, the viability decrease (inhibition) in assay [7] was -4.5% (inactive); in assay [8], 4.2% (inactive).
With `Cc1c(O)cc2c(c1C)O[C@](C)(CCC[C@H](C)CCC[C@H](C)CCCC(C)C)CC2`, the nuclear beta-catenin stimulation in assay [1] (at 10 µM) is 0.3% (inactive); in assay [1] (stimulation, at 2 µM) it was -0.6%. The insulin secretion stimulation in assay [2] is 0.7% (inactive). Moreover, in assay [5], the GLP1 secretion stimulation was 9.2% (inactive).
